In PubChem BioAssay (NCI):
The panel holds about 79,000 compounds, 15% with a hit somewhere; the sample as a whole holds those more often. Calls of active or inactive are those of the source. Cut-off read from the data, not from the text of the source: active = growth inhibition above about 70%; inactive = the rest.

Tests used:
[1] = NCI Yeast Anticancer Drug Screen. Data for the rad52 strain (AID 147);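 note: 0% = growth of vehicle-treated control cultures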; settings: S. cerevisiae rad52 mutant growth inhibition, stronger effect = higher value
Summary of the method: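 Compounds are applied to a genetically defined yeast strain lacking normal DNA damage repair, and inhibition of growth is expressed relative to cultures given vehicle only.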

[2] = NCI Yeast Anticancer Drug Screen. Data for the wt1 strain (AID 149);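 note: 0% = growth of vehicle-treated wt1 cultures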; settings: S. cerevisiae wt1 strain (SPY 50644) growth inhibition, stronger effect = higher value
Summary of the method: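 Vehicle-normalised growth inhibition; strain wt1; compound exposure.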

[3] = NCI Yeast Anticancer Drug Screen. Data for the rad50EPP+ strain (AID 151);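 note: 0% = growth of vehicle-treated control cultures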; settings: S. cerevisiae rad50 mutant strain, stronger effect = higher value
Summary of the method: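 Compounds were applied to the rad50EPP+ yeast strain, which bears a defined DNA repair alteration, and growth inhibition was determined relative to vehicle-treated cultures.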

[4] = NCI Yeast Anticancer Drug Screen. Data for the mgt1 strain (AID 153); settings: S. cerevisiae mgt1 mutant growth inhibition, stronger effect = higher value
Summary of the method: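 Strain: mgt1 yeast, one of a set carrying defined DNA damage repair or cell cycle control alterations. Compound-treated growth compared with vehicle.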

[5] = NCI Yeast Anticancer Drug Screen. Data for the rad50 strain (AID 155);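 note: 0% = growth of vehicle-only cultures of the same strain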; settings: S. cerevisiae rad50 strain growth inhibition, stronger effect = higher value
Summary of the method: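 A DNA repair-deficient yeast mutant serves as the test organism; compound-induced growth inhibition is calculated against vehicle-treated cells.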

[6] = NCI Yeast Anticancer Drug Screen. Data for the mec2-1 strain (AID 157); settings: S. cerevisiae mec2-1 strain, stronger effect = higher value
Summary of the method: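 Strain: mec2-1 (DNA repair/cell cycle alteration). Compound exposure, then growth measured; inhibition expressed relative to vehicle.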

[7] = NCI Yeast Anticancer Drug Screen. Data for the rad14 strain (AID 159);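 note: 0% = growth of vehicle-treated control cultures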; settings: S. cerevisiae rad14 strain growth inhibition, stronger effect = higher value
Summary of the method: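 Vehicle-treated cultures served as the baseline for growth inhibition of a DNA repair-mutant yeast strain exposed to each compound.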

[8] = NCI Yeast Anticancer Drug Screen. Data for the sgs1 mgt1 strain (AID 161);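 note: 0% = growth of cultures given vehicle only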; settings: S. cerevisiae sgs1 mgt1 strain, stronger effect = higher value
Summary of the method: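 Inhibition of yeast growth, normalised to vehicle-treated controls, is reported for a strain bearing genetic alterations in DNA damage repair.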

[9] = NCI Yeast Anticancer Drug Screen. Data for the CLN2oe strain (AID 163);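 note: 0% = growth of vehicle-only control cultures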; settings: S. cerevisiae CLN2oe strain, stronger effect = higher value
Summary of the method: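 Growth of a genetically modified yeast strain is measured after compound exposure and compared with cultures given vehicle alone.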

[10] = NCI Yeast Anticancer Drug Screen. Data for the cln2 rad14 strain (AID 165);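 note: 0% = growth equal to vehicle treated cultures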; settings: S. cerevisiae cln2 rad14 strain, stronger effect = higher value
Summary of the method: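 Compounds are applied to the cln2 rad14 yeast strain, and growth is then compared with that of vehicle-treated cultures to give inhibition.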

[11] = NCI Yeast Anticancer Drug Screen. Data for the bub3 strain (AID 167); settings: S. cerevisiae bub3 mutant strain, stronger effect = higher value
Summary of the method: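 Inhibition values come from growth of compound-treated mutant yeast normalised to vehicle-treated controls.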

[12] = NCI Yeast Anticancer Drug Screen. Data for the wt2 strain (AID 169);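 note: 0% = growth of vehicle-treated yeast cultures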; settings: S. cerevisiae wt2 strain growth inhibition, stronger effect = higher value
Summary of the method: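 This strain belongs to a panel of yeast strains with defined genetic alterations in DNA damage repair or cell cycle control. Compounds are applied, and growth inhibition is measured against vehicle-treated cultures.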

[13] = NCI Yeast Anticancer Drug Screen. Data for the mlh1 strain (AID 171);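 note: 0% = growth of vehicle-treated control cultures of the same strain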; settings: S. cerevisiae mlh1 strain growth inhibition, stronger effect = higher value
Summary of the method: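 Growth of the mutant yeast strain after compound exposure, expressed as inhibition relative to vehicle-only controls.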

[14] = NCI Yeast Anticancer Drug Screen. Data for the sgs1 strain (AID 173);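 note: 0% = growth of vehicle-only control cultures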; settings: S. cerevisiae sgs1 mutant, stronger effect = higher value
Summary of the method: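 Growth of a yeast strain bearing a defined genetic alteration is measured after compound treatment. Inhibition is expressed relative to vehicle-only controls.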

[15] = NCI Yeast Anticancer Drug Screen. Data for the mlh1 rad18 strain (AID 175); settings: S. cerevisiae mlh1 rad18 strain growth inhibition, stronger effect = higher value
Summary of the method: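 Read-out is yeast growth inhibition, calculated against vehicle-only controls. The compound was applied to a strain engineered with DNA damage repair alterations.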

[16] = NCI Yeast Anticancer Drug Screen. Data for the rad18 strain (AID 177); settings: S. cerevisiae rad18 mutant growth inhibition, stronger effect = higher value
Summary of the method: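 Growth of the mutant yeast strain after compound exposure, normalised to vehicle-only cultures.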

[17] = at 5.0 µM (retest, dose inferred, filed as 0.5)
[18] = at 50.0 µM (retest, dose inferred, filed as 5.0)

Measured: growth inhibition

NNc1ccccc1Cl
inactive: [1]; at 1.2 µM 40% | [2]; at 1.2 µM 40% | [3]; at 1.2 µM 56% | [4]; at 1.2 µM 25% | [4]; at 3.7 µM 42% | [5]; at 1.2 µM 39% | [5]; [17] 21% | [6]; at 1.2 µM 19% | [6]; at 3.7 µM 68% | [6]; [17] -8% | [7]; at 1.2 µM 23% | [7]; at 3.7 µM 29% | [8]; [17] 11% | [9]; at 1.2 µM 60% | [10]; [17] 41% | [11]; at 1.2 µM 38% | [12]; at 1.2 µM 42% | [12]; at 3.7 µM 66% | [13]; at 1.2 µM 44% | [14]; at 1.2 µM 47% | [16]; at 1.2 µM 46%
active: [1]; at 3.7 µM 72% | [1]; at 11.0 µM 78% | [1]; at 33.0 µM 95% | [1]; at 100.0 µM 96% | [2]; at 3.7 µM 73% | [2]; at 11.0 µM 81% | [2]; at 33.0 µM 95% | [2]; at 100.0 µM 97% | [3]; at 3.7 µM 80% | [3]; at 11.0 µM 92% | [3]; at 33.0 µM 95% | [3]; at 100.0 µM 94% | [4]; at 11.0 µM 79% | [4]; at 33.0 µM 96% | [4]; at 100.0 µM 96% | [5]; at 3.7 µM 83% | [5]; at 11.0 µM 80% | [5]; at 33.0 µM 96% | [5]; [18] 97% | [5]; at 50.0 µM 89.2% | [5]; at 100.0 µM 97% | [6]; at 11.0 µM 84% | [6]; at 33.0 µM 97% | [6]; [18] 99% | [6]; at 50.0 µM 90.7% | [6]; at 100.0 µM 97% | [7]; at 11.0 µM 76% | [7]; at 33.0 µM 96% | [7]; at 100.0 µM 96% | [8]; [18] 96% | [8]; at 50.0 µM 92.3% | [9]; at 3.7 µM 93% | [9]; at 11.0 µM 96% | [9]; at 33.0 µM 97% | [9]; at 100.0 µM 98% | [10]; [18] 98% | [10]; at 50.0 µM 89.5% | [11]; at 3.7 µM 89% | [11]; [17] 86% | [11]; at 11.0 µM 93% | [11]; at 33.0 µM 97% | [11]; [18] 98% | [11]; at 50.0 µM 89.5% | [11]; at 100.0 µM 97% | [12]; at 11.0 µM 83% | [12]; at 33.0 µM 96% | [12]; at 100.0 µM 96% | [13]; at 3.7 µM 80% | [13]; at 11.0 µM 89% | [13]; at 33.0 µM 97% | [13]; at 100.0 µM 97% | [14]; at 3.7 µM 86% | [14]; at 11.0 µM 90% | [14]; at 33.0 µM 96% | [14]; at 100.0 µM 97% | [15]; [17] 82% | [15]; [18] 97% | [15]; at 50.0 µM 88.2% | [16]; at 3.7 µM 86% | [16]; at 11.0 µM 84% | [16]; at 33.0 µM 95% | [16]; at 100.0 µM 97%

Cn1cc(NC(=O)c2cc(NC(=O)CN=C(N)N)cn2C)cc1C(=O)NCCC(=N)N
active: [1]; at 33.0 µM 97% | [1]; at 100.0 µM 98% | [2]; at 33.0 µM 85% | [2]; at 100.0 µM 96% | [3]; at 33.0 µM 73% | [3]; at 100.0 µM 96% | [4]; at 33.0 µM 94% | [4]; at 100.0 µM 99% | [5]; at 33.0 µM 97% | [5]; [18] 87% | [5]; at 50.0 µM 89.2% | [5]; at 100.0 µM 97% | [6]; at 33.0 µM 95% | [6]; at 50.0 µM 87.5% | [6]; at 100.0 µM 99% | [7]; at 33.0 µM 97% | [7]; at 100.0 µM 98% | [8]; at 50.0 µM 84.6% | [9]; at 33.0 µM 96% | [9]; at 100.0 µM 97% | [11]; at 33.0 µM 93% | [11]; [18] 70% | [11]; at 50.0 µM 87.3% | [11]; at 100.0 µM 97% | [12]; at 33.0 µM 95% | [12]; at 100.0 µM 97% | [13]; at 33.0 µM 93% | [13]; at 100.0 µM 98% | [14]; at 33.0 µM 93% | [14]; at 100.0 µM 96% | [15]; [18] 94% | [15]; at 50.0 µM 85.5% | [16]; at 33.0 µM 95% | [16]; at 100.0 µM 97%
inactive: [1]; at 1.2 µM 21% | [1]; at 3.7 µM 7% | [1]; at 11.0 µM 56% | [2]; at 1.2 µM 17% | [2]; at 3.7 µM 26% | [2]; at 11.0 µM 24% | [3]; at 1.2 µM 19% | [3]; at 3.7 µM 1% | [3]; at 11.0 µM 24% | [4]; at 1.2 µM 1% | [4]; at 3.7 µM 6% | [4]; at 11.0 µM 5% | [5]; at 1.2 µM 0% | [5]; at 3.7 µM 4% | [5]; [17] -30% | [5]; at 11.0 µM 67% | [6]; at 1.2 µM 20% | [6]; at 3.7 µM 18% | [6]; [17] -11% | [6]; at 11.0 µM 31% | [6]; [18] 44% | [7]; at 1.2 µM 18% | [7]; at 3.7 µM -2% | [7]; at 11.0 µM 35% | [8]; [17] 7% | [8]; [18] 11% | [9]; at 1.2 µM -1% | [9]; at 3.7 µM 0% | [9]; at 11.0 µM 16% | [10]; [17] -13% | [10]; [18] 28% | [10]; at 50.0 µM 68.5% | [11]; at 1.2 µM 11% | [11]; at 3.7 µM 18% | [11]; [17] 6% | [11]; at 11.0 µM 2% | [12]; at 1.2 µM 17% | [12]; at 3.7 µM 13% | [12]; at 11.0 µM 23% | [13]; at 1.2 µM -8% | [13]; at 3.7 µM -16% | [13]; at 11.0 µM -7% | [14]; at 1.2 µM 4% | [14]; at 3.7 µM 6% | [14]; at 11.0 µM 17% | [15]; [17] -18% | [16]; at 1.2 µM -4% | [16]; at 3.7 µM -18% | [16]; at 11.0 µM 14%
